Molecules are shown by their SMILES. This is part of a sample that, as a whole, favours compounds with a hit. Of some 83,000 tested, about 20% had one in any assay.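 Growth was measured after 48 h exposure to one concentration of compound in 96-well plates. Values under 10 count as active.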 Values without a mark were called inactive. Active and inactive are the calls of the source.

Some test systems named below: NCI-H23 lung; NCI-H322M lung; HOP-62 NSCLC; NCI-H460 lung; HOP-92 NSCLC; NCI-H522 lung; A549/ATCC NSCLC; 786-0 renal; COLO 205 colon; DU-145 prostate; MALME-3M melanoma; MDA-MB-231 breast; SF-268 CNS; SF-295 CNS; SF-539 CNS; UACC-257 melanoma; M14 melanoma; HCT-15 colon; K-562 leukemia; RXF 393 renal.
What all share (assay): NCI-60 one-dose screen, 48 h (100 = growth as untreated, 0 = no growth, -100 = all killed)
Conditions in all cases: 10 µM unless noted

In the case of `COc1ccc(-c2nocc2-c2cccs2)cc1`, the growth in the assay with NCI-H23 lung was 105%; in the assay with NCI-H322M lung, 102%; in the assay on HOP-62 NSCLC, 101%; in the assay with NCI-H460 lung, 102%; in the assay with HOP-92 NSCLC, 86.6%; in the assay on NCI-H522 lung, 98.5%. For the same compound, the growth with A549/ATCC NSCLC is 99.3%; with 786-0 renal, 103%; in the assay with COLO 205 colon, 115%; in the assay on DU-145 prostate, 107%; with MALME-3M melanoma, 106%; in the assay with MDA-MB-231 breast it was 92.8%. The growth with SF-268 CNS is 101%; with SF-295 CNS it was 95.1%; with SF-539 CNS it was 101%; in the assay on UACC-257 melanoma it was 118%; in the assay with M14 melanoma, 111%; in the assay on HCT-15 colon it was 99.1%.

Consider `O=C(NCc1ccco1)C1CN(c2ccc(Cl)cc2)N(c2ccc(Cl)cc2)C1=O` (stereo unspecified), for which the growth was 59.5% in the assay on NCI-H23 lung; 68.2% in the assay on NCI-H322M lung; 48.6% with HOP-62 NSCLC; 14.4% in the assay with NCI-H460 lung; 78.1% in the assay on HOP-92 NSCLC; 39.3% in the assay on NCI-H522 lung. The growth with A549/ATCC NSCLC was 40.1%; in the assay with 786-0 renal, 37.6%; with DU-145 prostate, 70.1%; in the assay on K-562 leukemia it was 17.9%; in the assay with MALME-3M melanoma it was 37.2%; with MDA-MB-231 breast, 59.1%. The growth is 58.2% in the assay with RXF 393 renal; 50.9% in the assay on SF-268 CNS; 30.1% in the assay with SF-295 CNS; 49.4% in the assay with SF-539 CNS; 69.1% in the assay with UACC-257 melanoma; 32.1% in the assay on M14 melanoma. Moreover, the growth in the assay with HCT-15 colon is 28.4%.

Turning to `Cn1nc(C(F)(F)F)c(-c2ccc(Cl)c(C(F)(F)F)c2)c1-c1ccc(OCc2ccc(Cl)cc2)cc1O`, the growth with NCI-H23 lung is -6.46% (active); in the assay on NCI-H322M lung it was 18.1%; with HOP-62 NSCLC it was 50.5%; in the assay on NCI-H460 lung, 6.25% (active); in the assay on HOP-92 NSCLC, -22.4% (active); in the assay on NCI-H522 lung it was -13.7% (active). The growth in the assay on A549/ATCC NSCLC is 12.8%; with 786-0 renal it was 28.4%; in the assay on COLO 205 colon, 24.5%; in the assay with DU-145 prostate, 19%; in the assay with MALME-3M melanoma, 12.2%; with MDA-MB-231 breast, 8.7% (active). Also, the growth was 26% in the assay on SF-268 CNS; 12.8% with SF-295 CNS; 34.4% with SF-539 CNS; 2.35% (active) in the assay on UACC-257 melanoma; 35.4% with M14 melanoma; 8.53% (active) in the assay on HCT-15 colon.

For the compound `COC(=O)c1c2c(c(C)[n+]([O-])c1C)C(=O)C=C(NCc1ccccc1)C2=O`, the growth in the assay on NCI-H23 lung is -50% (active); in the assay with NCI-H322M lung, -5.71% (active); in the assay with HOP-62 NSCLC it was 2.96% (active); in the assay with NCI-H460 lung, -13.1% (active); in the assay on HOP-92 NSCLC, -27.2% (active); in the assay with NCI-H522 lung, -26.1% (active). For the same compound, the growth in the assay on A549/ATCC NSCLC was -4.94% (active); in the assay on 786-0 renal it was 4.63% (active); in the assay with DU-145 prostate it was -92.7% (active); in the assay with K-562 leukemia, 1.96% (active); with MALME-3M melanoma it was -96.9% (active); in the assay on MDA-MB-231 breast it was -26% (active). Moreover, the growth in the assay with RXF 393 renal is -25.3% (active); in the assay on SF-268 CNS it was -4.22% (active); in the assay with SF-295 CNS, -84% (active); in the assay with SF-539 CNS, -90.2% (active); with UACC-257 melanoma, -89.6% (active); in the assay with M14 melanoma it was -80.1% (active). In addition, the growth in the assay with HCT-15 colon is -68.5% (active).

Consider `Cc1ccc2[nH]c(=O)cc(-n3nncc3Cn3c4ccccc4c4ccccc43)c2c1`, for which the growth in the assay with NCI-H23 lung is 94.1%; in the assay with NCI-H322M lung it was 97.6%; in the assay on HOP-62 NSCLC, 93.4%; in the assay on NCI-H460 lung, 102%; in the assay with HOP-92 NSCLC it was 89.8%; in the assay on NCI-H522 lung, 93.9%. For the same compound, the growth in the assay with A549/ATCC NSCLC is 98.9%; in the assay on 786-0 renal it was 101%; in the assay with COLO 205 colon, 116%; with DU-145 prostate, 102%; in the assay on MALME-3M melanoma, 93.5%; in the assay on MDA-MB-231 breast it was 97.6%. Further, the growth was 86.4% in the assay with SF-268 CNS; 98.9% with SF-295 CNS; 94% with SF-539 CNS; 97.5% in the assay with UACC-257 melanoma; 105% in the assay on M14 melanoma; 99% in the assay with HCT-15 colon.

In the case of `CNCCNc1nc2ccccc2c2c(=O)c3cccc(OC)c3sc12`, the growth with NCI-H23 lung is 47.1%; in the assay on NCI-H322M lung, 33.8%; with HOP-62 NSCLC it was 34.1%; in the assay on NCI-H460 lung, -68.2% (active); in the assay on HOP-92 NSCLC it was 5.16% (active); in the assay on NCI-H522 lung, 27.5%. Further, the growth is 17.9% with A549/ATCC NSCLC; 26.5% with 786-0 renal; 12.6% in the assay with DU-145 prostate; -39% (active) with K-562 leukemia; 59.6% in the assay on MALME-3M melanoma; 13.8% in the assay on MDA-MB-231 breast. Also, the growth is 41.5% with RXF 393 renal; 37.8% with SF-268 CNS; 52.6% with SF-295 CNS; 34.9% in the assay with SF-539 CNS; 64% in the assay with UACC-257 melanoma; -71.3% (active) in the assay with M14 melanoma. Besides, the growth in the assay with HCT-15 colon was -39.9% (active).

For the compound `Cc1ccc(C)c(-c2csc(Nc3ccc(C)c(C)c3)n2)c1`, the growth was 57% in the assay with NCI-H23 lung; 91.1% with NCI-H322M lung; 62.3% in the assay with HOP-62 NSCLC; 38.5% with NCI-H460 lung; 27.1% in the assay on HOP-92 NSCLC; 65.3% in the assay on NCI-H522 lung. The growth with A549/ATCC NSCLC was 43.6%; in the assay on 786-0 renal, 65.9%; in the assay on COLO 205 colon, -54.6% (active); in the assay on K-562 leukemia it was -36.5% (active); with MALME-3M melanoma, -86.3% (active); with MDA-MB-231 breast, 39.5%. In addition, the growth in the assay with RXF 393 renal was 21.8%; in the assay on SF-268 CNS, 75.5%; with SF-295 CNS, -79.5% (active); in the assay with SF-539 CNS it was 25.1%; with UACC-257 melanoma, -58.6% (active); with M14 melanoma it was -81.3% (active). The growth in the assay with HCT-15 colon is 12.4%.

For `COc1ccc(-c2c(-c3ccc(OC)c(O)c3)cnc3ncnn23)cc1`, the growth was 99.9% in the assay with NCI-H23 lung; 106% with NCI-H322M lung; 111% with HOP-62 NSCLC; 108% in the assay on NCI-H460 lung; 95.1% with HOP-92 NSCLC; 96% in the assay on NCI-H522 lung. Also, the growth was 100% with A549/ATCC NSCLC; 103% in the assay on 786-0 renal; 126% in the assay with COLO 205 colon; 105% with DU-145 prostate; 111% in the assay with MALME-3M melanoma; 102% in the assay with MDA-MB-231 breast. Also, the growth in the assay with SF-268 CNS is 101%; with SF-295 CNS, 102%; in the assay on SF-539 CNS, 98.6%; in the assay with UACC-257 melanoma, 105%; in the assay on M14 melanoma, 106%; in the assay on HCT-15 colon, 100%.

As for `Cc1nn(-c2nc3ccccc3[nH]2)c2c1C(c1ccc(OCC(N)=O)cc1)CC(=O)N2` (stereo unspecified), the growth with NCI-H23 lung was 103%; with NCI-H322M lung it was 105%; in the assay with HOP-62 NSCLC, 100%; with NCI-H460 lung, 103%; in the assay on HOP-92 NSCLC it was 105%; in the assay with NCI-H522 lung, 100%. Besides, the growth was 109% with A549/ATCC NSCLC; 104% in the assay on 786-0 renal; 117% with COLO 205 colon; 107% in the assay with DU-145 prostate; 88.2% in the assay with MALME-3M melanoma; 103% with MDA-MB-231 breast. For the same compound, the growth in the assay with SF-268 CNS was 96.4%; in the assay with SF-295 CNS, 69.5%; in the assay on SF-539 CNS it was 100%; in the assay on UACC-257 melanoma it was 110%; in the assay with M14 melanoma, 80%; in the assay on HCT-15 colon, 98%.

Source of the values: PubChem BioAssay (NCI).
